# Measured values reported in the supplement of paper PMC8253809.
# Test system: SUDIPGIV (diffuse intrinsic pontine glioma line)
# Assay: growth inhibition (% activity, log2 RLU normalised to DMSO / staurosporine); higher = more growth inhibition
# Conditions: 33 µM
# Method in brief: (§1)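 For each approved drug, the growth-inhibition value is the replicate median of per-plate normalised CellTiter-Glo data. Luminescence was log2-transformed and expressed as % activity between solvent and positive control wells. Drugs were applied in triplicate at a single final concentration of about 33 μM for 7 days at 37 °C, 5% CO2 to pHGG cell lines and H9-derived neural stem cells.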
row,Compound,growth inhibition
1,CNC(=O)c1ccc(N2C(=S)N(c3ccc(C#N)c(C(F)(F)F)c3)C(=O)C2(C)C)cc1F,1.84%
2,O=c1oc2cc(O)ccc2s1,1.11%
3,CN1CCC(=C2c3ccccc3CC(=O)c3sccc32)CC1,-1.24%
4,CC1=C(C(=O)OC(C)C)C(c2cccc([N+](=O)[O-])c2)C(C(=O)OC2CN(C(c3ccccc3)c3ccccc3)C2)=C(N)N1 (stereo not drawn),14.3%
5,C[C@H]1C[C@@H]2[C@H]([C@@H](O)C[C@@]3(C)[C@H]2CC[C@]3(O)C(=O)CO)[C@@]2(C)C=CC(=O)C=C12,5.2%
6,C[C@@H]1CC(=O)NN=C1c1ccc(NN=C(C#N)C#N)cc1,5.05%
7,Cc1cnc(NC(=O)C2=C(O)c3ccccc3S(=O)(=O)N2C)s1,-3.44%
8,CCCCCCCCCCCCCCCC[N+](C)(C)CCN(Cc1ccc(OC)cc1)c1ncccn1,57.6%
9,CC(C)OC(=O)OCOP(=O)(CO[C@H](C)Cn1cnc2c(N)ncnc21)OCOC(=O)OC(C)C,0.684%
10,C#CCC(Cc1cnc2nc(N)nc(N)c2n1)c1ccc(C(=O)N[C@@H](CCC(=O)O)C(=O)O)cc1 (stereo partly drawn),16.5%
11,CCOC(=O)CCC(=O)O[C@H]1[C@H](O[C@@H]2[C@@H](C)[C@H](O[C@H]3C[C@@](C)(OC)[C@@H](O)[C@H](C)O3)[C@@H](C)C(=O)O[C@H](CC)[C@@](C)(O)[C@H](O)[C@@H](C)C(=O)[C@H](C)C[C@@]2(C)O)O[C@H](C)C[C@@H]1N(C)C,-1.78%
12,Nc1cc(C(Cl)=C(Cl)Cl)c(S(N)(=O)=O)cc1S(N)(=O)=O,1.51%
13,CCCCC(CC)CN=C(N)N=C(N)NCCCCCCNC(N)=NC(N)=NCC(CC)CCCC (stereo not drawn),59.4%
14,C[N+](C)(C)CCCCCC[N+](C)(C)C,-2.32%
15,CC(C)CN(C[C@@H](O)[C@H](Cc1ccccc1)NC(=O)O[C@H]1CO[C@H]2OCC[C@H]21)S(=O)(=O)c1ccc(N)cc1,-3.11%
16,NCCc1c[nH]cn1,0.269%
17,c1ccc2c(CC3=NCCN3)cccc2c1,1.67%
18,C=CCc1cc(OC)c(O)c(C(=O)NCCO)c1,-1.83%
19,COc1cc2/c(=N/c3ccc(Br)cc3F)nc[nH]c2cc1OCC1CCN(C)CC1,-1.09%
20,Clc1ccc(C(Cn2ccnc2)OCc2csc3c(Cl)cccc23)c(Cl)c1 (stereo not drawn),13.8%

row,Compound,growth inhibition
1,OCCOCCN1CCN(C2=Nc3ccccc3Sc3ccccc32)CC1,-0.167%
2,CC(C)(C)c1cc(C(C)(C)C)c(NC(=O)c2c[nH]c3ccccc3c2=O)cc1O,9.36%
3,Nc1ccc(/N=N/c2ccccc2)c(N)n1,-2.91%
4,CC1(C)O[C@@H]2C[C@H]3[C@@H]4CCC5=CC(=O)C=C[C@]5(C)[C@@]4(F)[C@@H](O)C[C@]3(C)[C@]2(C(=O)CO)O1,-0.618%
5,C[C@H]1c2cccc(O)c2C(=O)C2=C(O)[C@]3(O)C(=O)C(C(N)=O)=C(O)[C@@H](N(C)C)[C@@H]3[C@@H](O)[C@@H]21,10.2%
6,CCc1cc2c(cc1CC)CC(NC[C@H](O)c1ccc(O)c3[nH]c(=O)ccc13)C2,1.53%
7,COc1cc2c(cc1O)CC[C@@H]1[C@@H]2CC[C@]2(C)[C@@H](O)CC[C@@H]12,20.7%
8,CN(CCOc1ccc(NS(C)(=O)=O)cc1)CCc1ccc(NS(C)(=O)=O)cc1,-2.75%
9,NC[C@H](O)c1ccc(O)c(O)c1,1.37%
10,NC(=O)C(c1ccccc1)(c1ccccc1)[C@@H]1CCN(CCc2ccc3c(c2)CCO3)C1,0.535%
11,O=C(O)c1ccc(-n2nc(-c3ccccc3O)nc2-c2ccccc2O)cc1,-5.33%
12,CN(C/C=C/c1ccccc1)Cc1cccc2ccccc12,0.156%
13,CC(C)/N=c1\cc2n(-c3ccc(Cl)cc3)c3ccccc3nc-2cc1Nc1ccc(Cl)cc1,21.9%
14,Nc1ccc(C(=O)O)c(O)c1,0.343%
15,CN1CCN(CCCN2c3ccccc3Sc3ccc(Cl)cc32)CC1,-0.567%
16,O=c1ccn([C@@H]2O[C@H](CO)[C@@H](O)[C@H]2O)c(=O)[nH]1,-1.57%
17,Oc1c(Cl)cc(Cl)c2cccnc12,3.67%
18,COC1C(O)CC(=O)OC(C)CC=CC=CC(OC2CCC(N(C)C)C(C)O2)C(C)CC(CC=O)C1OC1OC(C)C(OC2CC(C)(O)C(O)C(C)O2)C(N(C)C)C1O (stereo not drawn),-0.377%
19,CC[C@H](C)C[C@H](C)CCCCCCCCC(=O)N[C@H]1C[C@@H](O)[C@@H](NCCN)NC(=O)[C@@H]2[C@@H](O)CCN2C(=O)[C@H]([C@H](O)CCN)NC(=O)[C@H]([C@H](O)[C@@H](O)c2ccc(O)cc2)NC(=O)[C@@H]2C[C@@H](O)CN2C(=O)[C@H]([C@@H](C)O)NC1=O,-1.11%

# Test system: SUDIPGVI (diffuse intrinsic pontine glioma line)
# Assay: as above
# Conditions: 33 µM
# Method in brief: as §1
row,Compound,growth inhibition
1,CNC(=O)c1ccc(N2C(=S)N(c3ccc(C#N)c(C(F)(F)F)c3)C(=O)C2(C)C)cc1F,-1.51%
2,O=c1oc2cc(O)ccc2s1,5.42%
3,CN1CCC(=C2c3ccccc3CC(=O)c3sccc32)CC1,0.438%
4,CC1=C(C(=O)OC(C)C)C(c2cccc([N+](=O)[O-])c2)C(C(=O)OC2CN(C(c3ccccc3)c3ccccc3)C2)=C(N)N1 (stereo not drawn),27.2%
5,C[C@H]1C[C@@H]2[C@H]([C@@H](O)C[C@@]3(C)[C@H]2CC[C@]3(O)C(=O)CO)[C@@]2(C)C=CC(=O)C=C12,-0.182%
6,C[C@@H]1CC(=O)NN=C1c1ccc(NN=C(C#N)C#N)cc1,1.51%
7,Cc1cnc(NC(=O)C2=C(O)c3ccccc3S(=O)(=O)N2C)s1,1.38%
8,CCCCCCCCCCCCCCCC[N+](C)(C)CCN(Cc1ccc(OC)cc1)c1ncccn1,56.7%
9,CC(C)OC(=O)OCOP(=O)(CO[C@H](C)Cn1cnc2c(N)ncnc21)OCOC(=O)OC(C)C,0.813%
10,C#CCC(Cc1cnc2nc(N)nc(N)c2n1)c1ccc(C(=O)N[C@@H](CCC(=O)O)C(=O)O)cc1 (stereo partly drawn),17.6%
11,CCOC(=O)CCC(=O)O[C@H]1[C@H](O[C@@H]2[C@@H](C)[C@H](O[C@H]3C[C@@](C)(OC)[C@@H](O)[C@H](C)O3)[C@@H](C)C(=O)O[C@H](CC)[C@@](C)(O)[C@H](O)[C@@H](C)C(=O)[C@H](C)C[C@@]2(C)O)O[C@H](C)C[C@@H]1N(C)C,-9.9%
12,Nc1cc(C(Cl)=C(Cl)Cl)c(S(N)(=O)=O)cc1S(N)(=O)=O,-1.12%
13,CCCCC(CC)CN=C(N)N=C(N)NCCCCCCNC(N)=NC(N)=NCC(CC)CCCC (stereo not drawn),60.2%
14,C[N+](C)(C)CCCCCC[N+](C)(C)C,-9.56%
15,CC(C)CN(C[C@@H](O)[C@H](Cc1ccccc1)NC(=O)O[C@H]1CO[C@H]2OCC[C@H]21)S(=O)(=O)c1ccc(N)cc1,-1.79%
16,NCCc1c[nH]cn1,-0.51%
17,c1ccc2c(CC3=NCCN3)cccc2c1,3.03%
18,C=CCc1cc(OC)c(O)c(C(=O)NCCO)c1,0.104%
19,COc1cc2/c(=N/c3ccc(Br)cc3F)nc[nH]c2cc1OCC1CCN(C)CC1,-4.91%
20,Clc1ccc(C(Cn2ccnc2)OCc2csc3c(Cl)cccc23)c(Cl)c1 (stereo not drawn),1.94%

row,Compound,growth inhibition
1,OCCOCCN1CCN(C2=Nc3ccccc3Sc3ccccc32)CC1,-0.798%
2,CC(C)(C)c1cc(C(C)(C)C)c(NC(=O)c2c[nH]c3ccccc3c2=O)cc1O,2.56%
3,Nc1ccc(/N=N/c2ccccc2)c(N)n1,-4.45%
4,CC1(C)O[C@@H]2C[C@H]3[C@@H]4CCC5=CC(=O)C=C[C@]5(C)[C@@]4(F)[C@@H](O)C[C@]3(C)[C@]2(C(=O)CO)O1,1.71%
5,C[C@H]1c2cccc(O)c2C(=O)C2=C(O)[C@]3(O)C(=O)C(C(N)=O)=C(O)[C@@H](N(C)C)[C@@H]3[C@@H](O)[C@@H]21,-0.454%
6,CCc1cc2c(cc1CC)CC(NC[C@H](O)c1ccc(O)c3[nH]c(=O)ccc13)C2,-4.28%
7,COc1cc2c(cc1O)CC[C@@H]1[C@@H]2CC[C@]2(C)[C@@H](O)CC[C@@H]12,-1.23%
8,CN(CCOc1ccc(NS(C)(=O)=O)cc1)CCc1ccc(NS(C)(=O)=O)cc1,-13.8%
9,NC[C@H](O)c1ccc(O)c(O)c1,3.2%
10,NC(=O)C(c1ccccc1)(c1ccccc1)[C@@H]1CCN(CCc2ccc3c(c2)CCO3)C1,2.52%
11,O=C(O)c1ccc(-n2nc(-c3ccccc3O)nc2-c2ccccc2O)cc1,-6.58%
12,CN(C/C=C/c1ccccc1)Cc1cccc2ccccc12,1.27%
13,CC(C)/N=c1\cc2n(-c3ccc(Cl)cc3)c3ccccc3nc-2cc1Nc1ccc(Cl)cc1,5.83%
14,Nc1ccc(C(=O)O)c(O)c1,-1.22%
15,CN1CCN(CCCN2c3ccccc3Sc3ccc(Cl)cc32)CC1,-3.14%
16,O=c1ccn([C@@H]2O[C@H](CO)[C@@H](O)[C@H]2O)c(=O)[nH]1,-0.357%
17,Oc1c(Cl)cc(Cl)c2cccnc12,4.23%
18,COC1C(O)CC(=O)OC(C)CC=CC=CC(OC2CCC(N(C)C)C(C)O2)C(C)CC(CC=O)C1OC1OC(C)C(OC2CC(C)(O)C(O)C(C)O2)C(N(C)C)C1O (stereo not drawn),1.86%
19,CC[C@H](C)C[C@H](C)CCCCCCCCC(=O)N[C@H]1C[C@@H](O)[C@@H](NCCN)NC(=O)[C@@H]2[C@@H](O)CCN2C(=O)[C@H]([C@H](O)CCN)NC(=O)[C@H]([C@H](O)[C@@H](O)c2ccc(O)cc2)NC(=O)[C@@H]2C[C@@H](O)CN2C(=O)[C@H]([C@@H](C)O)NC1=O,-4.4%
